Reference: PubChem BioAssay (Tox21)
Inconclusive results are not listed. Activity calls are given as the source filed them. Calls follow the shape of the dose curve; as a rule, active = well fitted curve in the direction sought with a large enough effect in the repeat runs; inconclusive = weak or mixed curves; inactive = no such curve, though single readings can be large; an effect the other way counts as inactive or inconclusive.

How the values were obtained:
[1] = qHTS RealTime-Glo MT Cell Viability Assay in HepG2 cells - 40 hour (AID 1224870); also: nearly all actives have a fitted effect of over 50% in size
Procedure, shortened: (§1)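 HepG2 cells (600/well) mixed with RealTime-Glo MT reagent, settled 5 h at 37 C/5% CO2 before compound addition. Nonlytic NanoLuc luminescence from viable-cell prosubstrate reduction read repeatedly during 40 h treatment at 37 C.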

[2] = A CellTox Green Cytotoxicity Assay to monitor cytotoxicity in HEK293 cells - 40 hour (AID 1224871); also: nearly all actives have a fitted effect of over 45% in size
Procedure, shortened: (§2)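 Dead-cell fluorescence measured kinetically: asymmetric cyanine dye, HEK293, 600 cells/well, 5 h settle, 23 nL cpd/DMSO, 37 C, reads 0–40 h every 8 h.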

[3] = qHTS RealTime-Glo MT Cell Viability Assay in HEK293 cells - 16 hour (AID 1224872); also: top concentration of the series differs between compounds; nearly all actives have a fitted effect of over 50% in size
Procedure, shortened: (§3)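 Cells + reagent dispensed (600 cells/well, HEK293) → 5 h at 37 C/5% CO2 → 23 nL compound in DMSO pinned → 40 h at 37 C → luminescence read at 0, 8, 16, 24, 32, 40 h.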

[4] = qHTS RealTime-Glo MT Cell Viability Assay in HepG2 cells - 8 hour (AID 1224873); also: nearly all actives have a fitted effect of over 55% in size
Procedure, shortened: as §1

[5] = qHTS RealTime-Glo MT Cell Viability Assay in HEK293 cells - 40 hour (AID 1224874); conditions: RealTime-Glo luminescence; max response: active compounds read low; also: nearly all actives have a fitted effect of over 50% in size
Procedure, shortened: (§4)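 600 HEK293 cells per well, dispensed already mixed with RealTime-Glo MT reagents. Compound dosing came 5 h later. The same wells were read for luminescence at 0, 8, 16, 24, 32 and 40 h of exposure at 37 C.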

[6] = A CellTox Green Cytotoxicity Assay to monitor cytotoxicity in HEK293 cells - 24 hour (AID 1224875); also: series mostly up to about 77 µM; nearly all actives have a fitted effect of over 45% in size
Procedure, shortened: as §2

[7] = A CellTox Green Cytotoxicity Assay to monitor cytotoxicity in HepG2 cells - 16 hour (AID 1224876); also: nearly all actives have a fitted effect of over 45% in size
Procedure, shortened: (§5)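 First, HepG2 cells (600/well) mixed with reagent were plated; second, after 5 h at 37 C they received compounds via pintool; third, fluorescence was measured at 0 h through 40 h at 8 h intervals.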

[8] = qHTS RealTime-Glo MT Cell Viability Assay in HepG2 cells - 32 hour (AID 1224877); also: nearly all actives have a fitted effect of over 55% in size
Procedure, shortened: (§6)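 Real-time, nonlytic viability: 600 HepG2 cells/well mixed with NanoLuc enzyme plus prosubstrate; 5 h settle, compound (DMSO) added by pintool; luminescence monitored over 40 h at 37 C.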

[9] = A CellTox Green Cytotoxicity Assay to monitor cytotoxicity in HepG2 cells - 24 hour (AID 1224878); also: nearly all actives have a fitted effect of over 45% in size
Procedure, shortened: as §5

[10] = A CellTox Green Cytotoxicity Assay to monitor cytotoxicity in HepG2 cells - 40 hour (AID 1224879); also: nearly all actives have a fitted effect of over 40% in size
Procedure, shortened: as §5

[11] = qHTS RealTime-Glo MT Cell Viability Assay in HEK293 cells - 0 hour (AID 1224880)
Procedure, shortened: as §4

[12] = A CellTox Green Cytotoxicity Assay to monitor cytotoxicity in HEK293 cells - 32 hour (AID 1224881); also: nearly all actives have a fitted effect of over 40% in size
Procedure, shortened: as §2

[13] = A CellTox Green Cytotoxicity Assay to monitor cytotoxicity in HepG2 cells - 0 hour (AID 1224882); also: nearly all actives have a fitted effect of over 35% in size
Procedure, shortened: as §5

[14] = A CellTox Green Cytotoxicity Assay to monitor cytotoxicity in HepG2 cells - 32 hour (AID 1224883); also: nearly all actives have a fitted effect of over 50% in size
Procedure, shortened: as §5

[15] = qHTS RealTime-Glo MT Cell Viability Assay in HepG2 cells - 16 hour (AID 1224885); also: nearly all actives have a fitted effect of over 50% in size
Procedure, shortened: as §6

[16] = qHTS RealTime-Glo MT Cell Viability Assay in HEK293 cells - 24 hour (AID 1224886)
Procedure, shortened: as §3

[17] = qHTS RealTime-Glo MT Cell Viability Assay in HEK293 cells - 8 hour (AID 1224887)
Procedure, shortened: as §4

[18] = A CellTox Green Cytotoxicity Assay to monitor cytotoxicity in HEK293 cells - 16 hour (AID 1224888); also: nearly all actives have a fitted effect of over 35% in size
Procedure, shortened: as §2

[19] = qHTS RealTime-Glo MT Cell Viability Assay in HepG2 cells - 0 hour (AID 1224889); also: nearly all actives have a fitted effect of over 50% in size
Procedure, shortened: as §6

[20] = A CellTox Green Cytotoxicity Assay to monitor cytotoxicity in HEK293 cells - 8 hour (AID 1224884); also: nearly all actives have a fitted effect of over 35% in size
Procedure, shortened: as §2
% is scaled to controls: 0 for no effect and ±100 for the full control effect.

CC/C=C\CCO
inactive: Potency [1] | Potency [2] | Potency [3] | outcome [4] | max response [5] 15.9% | Potency [6] | Potency [7] | Potency [8] | Potency [9] | Potency [10] | Potency [11] | Potency [12] | Potency [13] | Potency [14] | outcome [15] | Potency [16] | Potency [17] | Potency [18] | Potency [19]

O=C1CCCN1CCO
inactive: Potency [1] | Potency [2] | Potency [3] | outcome [4] | max response [5] -23.9% | Potency [6] | Potency [7] | Potency [8] | Potency [9] | Potency [10] | Potency [11] | Potency [12] | Potency [13] | Potency [14] | Potency [20] | outcome [15] | Potency [16] | Potency [18] | Potency [19]

CCC(C)CCCC(C)(C)O (stereo not given)
inactive: Potency [1] | Potency [2] | Potency [3] | outcome [4] | max response [5] 21.8% | Potency [6] | Potency [7] | Potency [8] | Potency [9] | Potency [10] | Potency [11] | Potency [12] | Potency [13] | Potency [14] | Potency [20] | outcome [15] | Potency [16] | Potency [17] | Potency [18] | Potency [19]

CCC(C)C1N=C(C)C(C)S1 (stereo not given)
inactive: Potency [1] | Potency [2] | Potency [3] | outcome [4] | max response [5] 6.11% | Potency [6] | Potency [7] | Potency [8] | Potency [9] | Potency [10] | Potency [11] | Potency [12] | Potency [13] | Potency [14] | Potency [20] | outcome [15] | Potency [16] | Potency [17] | Potency [18] | Potency [19]

O=c1[nH]nc(-c2ccc([N+](=O)[O-])o2)o1
inactive: Potency [1] | Potency [2] | Potency [3] | outcome [4] | max response [5] -1.91% | Potency [6] | Potency [7] | Potency [8] | Potency [9] | Potency [10] | Potency [11] | Potency [12] | Potency [13] | Potency [14] | Potency [20] | outcome [15] | Potency [16] | Potency [17] | Potency [18] | Potency [19]

CC(C(=O)O)c1ccc2c(c1)Cc1cccnc1O2 (stereo not given)
inactive: Potency [1] | Potency [2] | Potency [3] | outcome [4] | max response [5] 1.21% | Potency [6] | Potency [7] | Potency [8] | Potency [9] | Potency [10] | Potency [11] | Potency [12] | Potency [13] | Potency [14] | outcome [15] | Potency [16] | Potency [17] | Potency [18] | Potency [19]

Cc1nc(C)c(C)nc1C
inactive: Potency [1] | Potency [2] | Potency [3] | outcome [4] | max response [5] -5.51% | Potency [6] | Potency [7] | Potency [8] | Potency [9] | Potency [10] | Potency [11] | Potency [12] | Potency [13] | Potency [14] | Potency [20] | Potency [16] | Potency [17] | Potency [18] | Potency [19]

CC(C)(C(=O)O)c1ccc(C(O)CCCN2CCC(C(O)(c3ccccc3)c3ccccc3)CC2)cc1 (stereo not given)
inactive: Potency [1] | Potency [2] | Potency [3] | outcome [4] | max response [5] 1.75% | Potency [6] | Potency [7] | Potency [8] | Potency [9] | Potency [10] | Potency [11] | Potency [12] | Potency [13] | Potency [14] | Potency [20] | outcome [15] | Potency [16] | Potency [17] | Potency [18] | Potency [19]

O=P(c1ccccc1)(c1ccccc1)c1ccccc1
inactive: Potency [1] | Potency [2] | Potency [3] | outcome [4] | max response [5] -19% | Potency [6] | Potency [7] | Potency [8] | Potency [9] | Potency [10] | Potency [11] | Potency [12] | Potency [13] | Potency [14] | Potency [20] | outcome [15] | Potency [16] | Potency [17] | Potency [18] | Potency [19]

Cc1ccc(S(=O)(=O)NC(=O)NC2CCCC2)cc1
inactive: Potency [1] | Potency [2] | Potency [3] | outcome [4] | max response [5] 0.385% | Potency [6] | Potency [7] | Potency [8] | Potency [9] | Potency [10] | Potency [11] | Potency [12] | Potency [13] | Potency [14] | Potency [20] | outcome [15] | Potency [16] | Potency [17] | Potency [18] | Potency [19]

OCC(O)c1ccccc1 (stereo not given)
inactive: Potency [1] | Potency [2] | Potency [3] | outcome [4] | max response [5] -20.6% | Potency [6] | Potency [7] | Potency [8] | Potency [9] | Potency [10] | Potency [11] | Potency [12] | Potency [13] | Potency [14] | Potency [20] | outcome [15] | Potency [16] | Potency [17] | Potency [18] | Potency [19]

c1ccc(-c2ccc(-c3ccccc3)cc2)cc1
inactive: activity change, negative = cytotoxic [1] 3.84% [at 15.8 µM] | cytotoxicity increase [2] -4.32% [at 15.8 µM] | activity change, negative = cytotoxicity [3] 0.695% [at 15.8 µM] | viability change, negative = cytotoxic [4] 0.239% [at 15.8 µM] | max response [5] 0.336% | activity change [6] -5.55% [at 15.8 µM, active compounds read high] | cytotoxicity increase [7] -3.4% [at 15.8 µM] | activity change, negative = cytotoxic [8] 2.08% [at 15.8 µM] | cytotoxicity [9] -1.79% [at 15.8 µM] | cytotoxicity increase [10] 1.53% [at 15.8 µM] | activity change, negative = cytotoxicity [11] 1.15% [at 15.8 µM] | cytotoxicity increase [12] -3.83% [at 15.8 µM] | cytotoxicity [13] 0.432% [at 15.8 µM] | cytotoxicity increase [14] 2.09% [at 15.8 µM] | cytotoxicity increase [20] -5.69% [at 15.8 µM] | activity change, negative = cytotoxic [15] 0.423% [at 15.8 µM] | activity change, negative = cytotoxicity [16] 0.629% [at 15.8 µM] | activity change, negative = cytotoxicity [17] 0.793% [at 15.8 µM] | activity change [18] -4.6% [at 15.8 µM, active compounds read high] | activity change, negative = cytotoxicity [19] -2.66% [at 15.8 µM]

C/C(=C(\CCO)SS/C(CCO)=C(\C)N(C=O)Cc1cnc(C)nc1N)N(C=O)Cc1cnc(C)nc1N
inactive: Potency [1] | Potency [2] | Potency [3] | outcome [4] | max response [5] 7.21% | Potency [6] | Potency [7] | Potency [8] | Potency [9] | Potency [10] | Potency [11] | Potency [12] | Potency [13] | Potency [14] | outcome [15] | Potency [16] | Potency [17] | Potency [18] | Potency [19]
